We go through eight compounds from PubChem BioAssay (NCI).

Molecules are shown by their SMILES. This is part of a sample that, as a whole, favours compounds with a hit. Of some 83,000 tested, about 20% had one in any assay.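 In brief: 96-well plates, 48 h treatment, single concentration, percent growth endpoint.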 Values without a mark were called inactive. Activity calls are given as the source filed them. The calls were made as follows: active = growth percent below 10; inactive = the rest.

Some test systems named below: NCI-H23 lung; NCI-H226 lung; NCI-H322M lung; HOP-62 NSCLC; NCI-H460 lung; HOP-92 NSCLC; NCI-H522 lung; A549/ATCC NSCLC; 786-0 renal; COLO 205 colon; DU-145 prostate; K-562 leukemia; MALME-3M melanoma; MDA-MB-231 breast; RXF 393 renal; SF-268 CNS; SF-295 CNS; SF-539 CNS; UACC-257 melanoma; M14 melanoma.
Common to all, as to assay: NCI-60 one-dose screen, 48 h (100 = growth as untreated, 0 = no growth, -100 = all killed)
Common to all, as to settings: 10 µM unless noted

Regarding `Cc1cnc(-c2ccc(-c3ccc(NC(=O)Nc4c(F)cc(F)cc4F)cc3F)c3c2C(=O)NC3)[nH]1`, the growth in the assay with NCI-H23 lung is 20.8%; in the assay on NCI-H226 lung, 65.6%; with NCI-H322M lung it was 43.1%; with HOP-62 NSCLC, 53.2%; in the assay with NCI-H460 lung, -29.5% (active); with HOP-92 NSCLC, 70.8%. Further, the growth in the assay on NCI-H522 lung was 37.2%; with A549/ATCC NSCLC, 45.2%; in the assay with 786-0 renal, 23.1%; in the assay on COLO 205 colon, 20.5%; with DU-145 prostate it was 7.83% (active); in the assay on K-562 leukemia, 22.1%. The growth in the assay on MALME-3M melanoma was -3.16% (active); with MDA-MB-231 breast, 36.5%; with RXF 393 renal, 21.5%; in the assay with SF-268 CNS, 39.2%; in the assay on SF-295 CNS it was 58.8%; in the assay on SF-539 CNS it was 56.1%. For the same compound, the values for the growth with UACC-257 melanoma and in the assay on M14 melanoma were 43.8% and 16.1%, respectively.

Consider `O=C(O)C(C(=O)O)c1cccc2ccccc12`, for which the growth with NCI-H23 lung is 99.9%; with NCI-H226 lung, 102%; with NCI-H322M lung it was 101%; in the assay on HOP-62 NSCLC, 92.7%; in the assay on NCI-H460 lung it was 104%; in the assay with HOP-92 NSCLC it was 94.5%. The growth in the assay on NCI-H522 lung is 88.9%; in the assay with A549/ATCC NSCLC it was 94.4%; with 786-0 renal it was 95.4%; in the assay with COLO 205 colon, 110%; in the assay with DU-145 prostate, 105%; in the assay on K-562 leukemia it was 93.8%. Besides, the growth in the assay with MALME-3M melanoma was 107%; with MDA-MB-231 breast, 108%; in the assay with RXF 393 renal, 107%; in the assay with SF-268 CNS it was 98%; in the assay on SF-295 CNS, 101%; with SF-539 CNS, 94.5%. For the same compound, the growth is 88.1% with UACC-257 melanoma and 101% in the assay with M14 melanoma.

As to `Cc1ccc(-c2nc(C#N)c(S(=O)(=O)N(C)CCO)o2)cc1`, the growth in the assay on NCI-H23 lung is 80.3%; with NCI-H226 lung, 124%; in the assay on NCI-H322M lung, 93.3%; in the assay on HOP-62 NSCLC, 97.7%; with NCI-H460 lung, 89.3%; with HOP-92 NSCLC, 88.9%. The growth was 17.5% in the assay on NCI-H522 lung; 99% in the assay on A549/ATCC NSCLC; 79.6% with 786-0 renal; 44.3% in the assay on COLO 205 colon; 90.2% with DU-145 prostate; 25% in the assay on K-562 leukemia. For the same compound, the growth is 60.1% with MALME-3M melanoma; 81.4% in the assay with MDA-MB-231 breast; 107% with RXF 393 renal; 72.6% with SF-268 CNS; 104% in the assay with SF-295 CNS; 43% in the assay with SF-539 CNS. The growth was 77.9% in the assay on UACC-257 melanoma and 61.7% in the assay on M14 melanoma.

For the compound `O=C(NCc1ccccc1)c1ccc2c(c1)NC(=O)[C@@H]1CCCN21`, the growth with NCI-H23 lung was 90.6%; with NCI-H226 lung, 103%; in the assay with NCI-H322M lung it was 92.8%; in the assay on HOP-62 NSCLC, 103%; in the assay with NCI-H460 lung, 94.7%; in the assay with HOP-92 NSCLC, 102%. Moreover, the growth with NCI-H522 lung was 91.3%; with A549/ATCC NSCLC it was 106%; in the assay on 786-0 renal it was 95.9%; in the assay on COLO 205 colon, 110%; with DU-145 prostate it was 99.7%; in the assay with K-562 leukemia, 106%. In addition, the growth is 92.2% in the assay on MALME-3M melanoma; 103% in the assay with MDA-MB-231 breast; 109% with RXF 393 renal; 95.6% with SF-268 CNS; 98.7% in the assay on SF-295 CNS; 105% with SF-539 CNS. Also, the growth with UACC-257 melanoma is 104%; in the assay on M14 melanoma, 95.8%.

Regarding `O=C1CC23OC(C(O)c4ccccc4N12)C1C(c2ccccc2)=NOC13` (stereo not given), the growth in the assay with NCI-H23 lung was 66.7%; in the assay with NCI-H226 lung it was 82%; with NCI-H322M lung, 79.7%; in the assay with HOP-62 NSCLC, 68.5%; in the assay with NCI-H460 lung it was 76.5%; in the assay on HOP-92 NSCLC, 43.3%. Besides, the growth in the assay on NCI-H522 lung was 40.8%; in the assay on A549/ATCC NSCLC, 82.9%; in the assay with 786-0 renal it was 37.2%; in the assay on COLO 205 colon, 50.6%; in the assay on DU-145 prostate, 81.9%; in the assay with K-562 leukemia, 16.1%. Also, the growth in the assay on MALME-3M melanoma was 49.8%; in the assay with MDA-MB-231 breast, 52.9%; in the assay with RXF 393 renal, 71.5%; with SF-268 CNS, 64.1%; with SF-295 CNS, 42.3%; in the assay with SF-539 CNS, 50%. In addition, the growth in the assay on UACC-257 melanoma was 89.2%; with M14 melanoma it was 16.1%.

For the compound `[2H]c1nc(Nc2ncc3cc(C(=O)N(C)C)n(C4CCCC4)c3n2)c([2H])c([2H])c1N1C([2H])([2H])C([2H])([2H])NC([2H])([2H])C1([2H])[2H]`, the growth was 67.1% with NCI-H23 lung; 74.6% in the assay on NCI-H226 lung; 71.5% in the assay with NCI-H322M lung; 52.3% in the assay with HOP-62 NSCLC; 59.1% in the assay with NCI-H460 lung; 65.8% in the assay on HOP-92 NSCLC. In addition, the growth in the assay with NCI-H522 lung is 61.8%; with A549/ATCC NSCLC, 45%; in the assay on 786-0 renal, 52.9%; in the assay with COLO 205 colon it was 28.1%; in the assay on DU-145 prostate it was 88.4%; in the assay with K-562 leukemia it was 53.2%. Also, the growth was 62.4% with MALME-3M melanoma; 51% with MDA-MB-231 breast; 62.9% with RXF 393 renal; 75.3% in the assay on SF-268 CNS; 72.1% with SF-295 CNS; 71.5% in the assay on SF-539 CNS. Moreover, the growth in the assay on UACC-257 melanoma is 60%; in the assay on M14 melanoma, 70.7%.

As to `COc1cc2nc3c(=O)n(-c4ccc(C#N)cc4)cnn3c(=O)c2cc1OC`, the growth in the assay on NCI-H23 lung was 98.3%; in the assay on NCI-H226 lung it was 95.1%; in the assay with NCI-H322M lung it was 93.3%; in the assay on HOP-62 NSCLC it was 102%; in the assay on NCI-H460 lung, 104%; in the assay on HOP-92 NSCLC it was 103%. Further, the growth was 82.1% in the assay with NCI-H522 lung; 106% in the assay with A549/ATCC NSCLC; 103% in the assay with 786-0 renal; 94.3% in the assay with COLO 205 colon; 103% in the assay with DU-145 prostate; 106% with K-562 leukemia. Moreover, the growth was 87.5% with MALME-3M melanoma; 103% with MDA-MB-231 breast; 100% in the assay with RXF 393 renal; 88.5% with SF-268 CNS; 99.8% in the assay with SF-295 CNS; 94.9% in the assay with SF-539 CNS. Besides, the growth is 110% in the assay with UACC-257 melanoma and 94.1% in the assay on M14 melanoma.

With `Cc1ccc(SC2c3ccc(C)cc3Oc3nc(N)c(C#N)c(N)c32)cc1` (stereo not given), the growth in the assay on NCI-H23 lung is 82.8%; in the assay with NCI-H226 lung, 92.8%; with NCI-H322M lung, 104%; with HOP-62 NSCLC, 89.8%; with NCI-H460 lung it was 101%; with HOP-92 NSCLC it was 66.6%. Also, the growth in the assay with NCI-H522 lung is -53.4% (active); with A549/ATCC NSCLC, 101%; in the assay on 786-0 renal, 91.4%; in the assay on COLO 205 colon, 62.8%; with DU-145 prostate it was 92.6%; in the assay on K-562 leukemia, 4.29% (active). The growth with MALME-3M melanoma is 31.9%; in the assay with MDA-MB-231 breast, 69.9%; in the assay on RXF 393 renal it was 53.9%; with SF-268 CNS, 82.8%; in the assay on SF-295 CNS it was 103%; with SF-539 CNS, 90.5%. The values for the growth with UACC-257 melanoma and in the assay on M14 melanoma were 94.6% and 94.9%, respectively.
